Source: PubChem BioAssay AID652015 (National Center for Advancing Translational Sciences (NCATS), 2013)
Results filed as inconclusive are left out. Active and inactive are the calls of the source. Calls come from the whole dose curve; as a rule, active = well fitted inhibition curve with a large enough effect; inconclusive = small, poorly fitted or top-dose-only effect; inactive = no such curve, though single readings can be large or run the other way.

target: Coelenterazine h 2-monooxygenase (Renilla reniformis) (UniProt P27652); assay: qHTS Assay for Inhibitors of Sea Pansy Luciferase from the GSK Published Protein Kinase Inhibitor Set; conditions: purified Renilla luciferase, luminescence; series mostly up to 57.5 µM; activity change, negative = inhibition: at the top concentration
In short: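 Purified R. reniformis luciferase (1 nM final) with 5 uM coelenterazine h in 50 mM Tris acetate pH 7.5, 100 uM NaCl, 0.01% Tween-20, 0.05% BSA. A titration, about 60 uM to 300 pM; luminescence read after about 2 min.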
Potency is the fitted concentration of half-maximal effect.

Chain of Coelenterazine h 2-monooxygenase (Renilla reniformis) (P27652 whole entry, looked up): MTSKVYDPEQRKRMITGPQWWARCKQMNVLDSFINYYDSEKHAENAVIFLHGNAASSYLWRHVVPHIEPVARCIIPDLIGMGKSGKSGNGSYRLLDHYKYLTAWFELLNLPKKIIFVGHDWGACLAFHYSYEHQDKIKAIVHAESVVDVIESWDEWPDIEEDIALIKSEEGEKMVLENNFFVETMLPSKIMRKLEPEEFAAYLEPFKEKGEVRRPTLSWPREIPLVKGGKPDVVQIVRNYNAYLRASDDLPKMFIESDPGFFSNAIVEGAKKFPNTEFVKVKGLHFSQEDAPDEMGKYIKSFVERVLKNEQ

SMILES | Potency | activity change, negative = inhibition
CN1CCN(CCCNc2nc3ccc(Oc4ccc(NC(=O)Nc5cc(C(F)(F)F)ccc5F)cc4)cc3[nH]2)CC1 | 23.1 µM (active) | 
COC(=O)c1cncc(C=Cc2c(C)cc(O)cc2C)c1 |  | 31.7% (inactive)
Cc1cc(O)cc(C)c1C=Cc1cncc(C(N)=O)c1 |  | 28.5% (inactive)
Nc1nccc(-c2c(-c3ccc(F)cc3)ncn2C2CCNCC2)n1 | inactive | 
CNC(=O)c1cncc(C=Cc2c(C)cccc2C)c1 |  | 11.8% (inactive)
COc1cccc(Nc2nccc(-c3cnn4ncccc34)n2)c1 |  | 51.7% (inactive)
O=C(OC1CNC(C#Cc2cc3ncnc(Nc4ccc(OCc5cccc(F)c5)c(Cl)c4)c3s2)C1)N1CCOCC1 (centres undefined) |  | 25.9% (inactive)
CC1=C(C(=O)Nc2ccc3[nH]ncc3c2)C(c2ccc(F)cc2)N=C(c2ccc(C(F)(F)F)nc2)N1 (centres undefined) |  | 32.8% (inactive)
Cc1cc(O)cc(C)c1C=Cc1cncc(-c2nn[nH]n2)c1 |  | 35.1% (inactive)
Nc1nccc(-c2c(-c3ccc(F)cc3)ncn2CCCN2CCOCC2)n1 |  | 25.3% (inactive)
CC(=O)Nc1cccc(C#Cc2cncnc2Nc2ccc(OCc3cccc(F)c3)c(Cl)c2)c1 |  | 9.74% (inactive)
COc1cccc(C=NNc2ncnc3c2cnn3-c2cccc(OC)c2)c1 |  | 30.6% (inactive)
Cc1ccc(C(=O)NC2CCCCC2)cc1-c1ccc(C(=O)NCC2CC2)cc1 |  | 8.65% (inactive)
COc1cc2ncn(-c3cc(OCc4ccccc4S(C)(=O)=O)c(C#N)s3)c2cc1OC |  | 1.76% (inactive)
COc1ccc(CNC(=O)c2ccc(-c3cc(-c4nnc(C)o4)ccc3C)cc2)cc1 |  | 31.4% (inactive)
COc1cc(Nc2ncc3c(C)nc(-c4cccc(Oc5ccccc5)c4)n3n2)cc(OC)c1OC |  | 13.9% (inactive)
Cc1ccc(O)cc1Nc1ccnc2ccc(S(C)(=O)=O)cc12 |  | 30.1% (inactive)
CCNC(=O)OC1CNC(C#Cc2cc3ncnc(Nc4ccc(OCc5cccc(F)c5)c(Cl)c4)c3s2)C1 (centres undefined) |  | 39.2% (inactive)
CC(C)COC(=O)c1ccc2[nH]c(O)c(C=Nc3ccc(S(N)(=O)=O)cc3)c2c1 |  | 37.1% (inactive)
CCN1CCC(C(=O)Nc2n[nH]c3nnc(-c4cccc(F)c4F)cc23)CC1 |  | 10.2% (inactive)

SMILES | Potency | activity change, negative = inhibition
Nc1nonc1-c1nc2cnccc2n1C1CC1 |  | 21.9% (inactive)
c1ccc(-c2[nH]ncc2-c2ccnc(-c3ccc(OCCn4ccnc4)cc3)c2)nc1 |  | -9.9% (inactive)
CCN(CC)S(=O)(=O)c1ccc(OC)c(Nc2ncc(-c3ccccc3)o2)c1 |  | 52.6% (inactive)
CCc1nn2ncccc2c1-c1ccnc(NC2CC2)n1 |  | 32.9% (inactive)
O=C(Nc1n[nH]c2cc(-c3ccc(F)cc3)ccc12)C1CC1 |  | 46.1% (inactive)
CN(C)c1ccc2[nH]c(O)c(C=Nc3ccc(S(N)(=O)=O)cc3)c2c1 | 5.8 µM (active) | 
COc1ccc(-c2nn3ncccc3c2-c2ccnc(Nc3ccc(F)c(F)c3)n2)cc1 |  | 33.8% (inactive)
CNC(=O)c1ncccc1Nc1nc(Nc2cc3c(cc2OC)CCCN3C(=O)CN(C)C)nc2[nH]ccc12 |  | 73.7% (inactive)
O=C(Nc1n[nH]c2nc(-c3ccco3)c(Br)cc12)C1CC1 |  | 18.8% (inactive)
CNC(=O)c1cncc(C=Cc2ccccc2Cl)c1 |  | 5.6% (inactive)
CN1CCN(C(=O)c2ccc(NC(=O)Nc3ccc(N(C)c4ccnc(Nc5ccc(CS(C)(=O)=O)cc5)n4)cc3)cc2)CC1 |  | -7.71% (inactive)
N#Cc1cccc(Nc2ncc(-c3ccccc3)o2)c1 |  | 33.1% (inactive)
Nc1nc(-c2cccc(Cl)c2)c(-c2ccc3ncccc3n2)s1 |  | -0.406% (inactive)
O=C(Nc1ccc(Oc2ccc3nc(NC(=O)c4ccccc4)[nH]c3c2)cc1)Nc1cc(C(F)(F)F)ccc1F |  | 4.44% (inactive)
Cc1ccc(NC(=O)CC2CC2)cc1-c1ccc(C(=O)NCC2CC2)cc1 |  | 38.6% (inactive)
O=C1NC(=O)C(c2ccccc2)=C1Nc1ccccc1 |  | 16.4% (inactive)
c1ccc(COc2ccc(Nc3ncnc4ccc(-c5ccco5)cc34)cc2)cc1 |  | 22.2% (inactive)
COc1ccc2c(-c3ccnc(Nc4cccc(OC(F)(F)F)c4)n3)cnn2n1 |  | 43.3% (inactive)
Cc1ccc2c(-c3ccnc(Nc4ccccc4)n3)c(-c3ccc(F)cc3)nn2n1 |  | 22.8% (inactive)
